Rev-erbA mod – Rev-erb alpha (human) modulation | P20393 | Rev-erbα–FITC-DNA binding, fluorescence polarization, 90 min | activity, % at 10 µM | actives 0.79% (n = 370,000) | AID 1259318;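 active = activity above about 14%, limit read from the data; passing the limit was not always enough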;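 also: 0% = DMSO wells with 35 nM protein and 100% = DMSO wells with 750 nM protein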
Target sequence (P20393 whole entry, looked up): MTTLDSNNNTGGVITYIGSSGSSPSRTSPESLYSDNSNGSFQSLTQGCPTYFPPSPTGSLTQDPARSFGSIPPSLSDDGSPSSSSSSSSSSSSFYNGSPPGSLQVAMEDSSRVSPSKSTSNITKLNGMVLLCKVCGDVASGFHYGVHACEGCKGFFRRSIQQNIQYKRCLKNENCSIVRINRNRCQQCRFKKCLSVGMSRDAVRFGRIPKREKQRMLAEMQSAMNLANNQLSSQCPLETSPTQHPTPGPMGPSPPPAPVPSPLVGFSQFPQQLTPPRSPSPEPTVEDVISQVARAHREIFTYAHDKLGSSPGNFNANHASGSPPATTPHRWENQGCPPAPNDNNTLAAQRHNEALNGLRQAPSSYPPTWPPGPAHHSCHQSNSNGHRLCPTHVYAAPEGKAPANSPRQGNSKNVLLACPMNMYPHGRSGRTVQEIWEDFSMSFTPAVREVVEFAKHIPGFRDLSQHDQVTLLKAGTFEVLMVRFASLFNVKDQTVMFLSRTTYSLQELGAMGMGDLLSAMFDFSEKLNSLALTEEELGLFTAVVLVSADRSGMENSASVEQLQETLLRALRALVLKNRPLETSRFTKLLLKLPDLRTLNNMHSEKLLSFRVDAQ
PG9 Ab binder – binds the HIV-1 gp120 antibody PG9. TR-FRET gp120-PG9 antibody binding. inhibition, % at 6.7 µM. actives 0.43% (n = 360,000); in the data active = inhibition above about 8.5%
Exocytosis inh – lytic granule exocytosis inhibition. actives 0.66% (n = 360,000). inhibition, % at 10 µM. TALL-104 LAMP-1 surface exposure, flow cytometry; cells stimulated with thapsigargin and PMA. AID 651702;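 active = inhibition above about 55%, limit read from the data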
VLA-4 inh – inhibition in a human VLA-4 binding assay; VLA-4 expressing cells, ligand binding flow cytometry; actives 0.2% (n = 330,000); AID 2557; P13612; inhibition, % (about 7 µM as worked out from the volumes in the protocol); in the data active = inhibition above about 50%
ABCB6 inh MLPCN – human ABCB6 transporter inhibition. Q9NP58. actives 0.19% (n = 360,000). AID 602162. fluorescence ratio to DMSO, % at 10 µM. K562-ABCB6 porphyrin accumulation, flow cytometry, 1 h; active compounds read low;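 active = fluorescence ratio to DMSO below 75%, the collection mean minus 3 SD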;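 also: signal is porphyrin accumulated inside mitochondria; 100% equals median channel fluorescence of DMSO control wells; lower ratio means ABCB6 inhibition with less porphyrin fluorescence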
ABCB6 blocker 1 – blocks the human ABCB6 transporter; shares compounds with ABCB6 inh MLPCN; K562-ABCB6 porphyrin accumulation, flow cytometry, 1 h; active compounds read low; ratio response (% of DMSO), % at 10 µM; 700 tested, under 10 active;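 active = repeat-averaged ratio response below 75% of DMSO, the collection mean minus 3 SD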;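 also: median porphyrin fluorescence at 575 nm with 488 nm excitation from mitochondria; lower ratio means less porphyrin signal so ABCB6 inhibition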
The depositor's hits bear a star; · = no result shown. Compounds with a hit are over-represented: about 2% of the library has one in this group of screens.

SMILES	Rev-erbA mod	PG9 Ab binder	Exocytosis inh	VLA-4 inh	ABCB6 inh MLPCN	ABCB6 blocker 1
CNC(=O)CN(CCN(CCN(CC(=O)O)CC(=O)NC)CC(=O)O)CC(=O)O	-0.8	·	·	·	·	·
CC(=O)Nc1ccc2nc(-c3cccn3C)[nH]c2c1	0.4	-2.5	-6.3	10.6	99.0	·
COC(=O)c1c(-n2c(C)cc(C=O)c2C)sc2c1CCCC2	9.9	-2.4	-1.6	11.7	100.0	·
Cc1cc(C)c2nc(SCC(=O)Nc3ccc(S(=O)(=O)N4CCCC4)cc3)c(C)cc2c1	13.4	2.2	-5.2	-0.4	87.0	·
CC(C)(C)c1ccc(S(=O)(=O)NC(=O)C2(C)CCN2C(=O)Cc2ccc(-c3ccccc3)cc2)cc1 (stereo not drawn)	-8.9	0.9	-4.5	·	90.0	98.0
O=[N+]([O-])c1ccc(OCCn2cncn2)cc1	5.6	-1.5	-3.8	5.7	63.0*	100.0
CN(C(=O)C1CCCC1)C1CCS(=O)(=O)C1 (stereo not drawn)	3.6	-2.1	0.0	4.3	71.0*	99.0
CC1(C(=O)NS(=O)(=O)c2ccc(C#N)cc2)CCN1C(=O)Cc1ccc(-c2ccccc2)cc1 (stereo not drawn)	5.8	-1.6	-1.9	·	95.0	98.0
O=C(CSc1c2c(nc3ccccc13)CCCC2)NCc1ccco1	-2.8	-1.1	-2.5	6.9	97.0	·
COC(=O)[C@]12C[C@H](CC(=O)NCc3ccc(C)o3)C(=O)N(Cc3ccc(Cl)cc3Cl)C1=C[C@H](C(C)(C)C)O[C@@H]2C	1.5	·	·	·	·	·
COc1ccccc1-c1nnc(SC/C(O)=C(\C#N)c2nc3ccccc3[nH]2)n1C1CCCCC1	4.7	-3.2	15.3	20.6	71.0*	102.0
O=C(CCc1nc(-c2ccccc2Cl)no1)NC1CCCCC1	-3.1	-0.3	-9.3	3.3	73.0*	99.0
CC[C@@]1(c2ccc(C)cc2)C(=O)N(C(=O)OC(C)C)N1C(=O)OC(C)C	-27.5	·	·	·	·	·
COc1cccc(CNCCO)c1OCc1ccc(Cl)cc1	-7.8	0.6	-0.8	5.1	74.0*	97.0
CCC[C@H]1[C@@H](OC(=O)NC2CCC2)CC[C@@]23CCCN2C(=O)CCC[C@@H]13	-1.8	·	·	·	·	·
COCCNC(=O)CCc1nnc2ccc(N3CCC(C)CC3)nn12	7.1	1.7	2.5	9.1	96.0	101.0
COc1ccc(-c2csc(NNC3=NCCCCC3)n2)cc1	1.5	-2.0	·	-0.1	·	·
CCCS(=O)(=O)c1ncc(Cl)c(C(=O)Nc2ccc(S(=O)(=O)Nc3ncccn3)cc2)n1	1.1	0.0	-1.4	3.1	103.0	104.0
CN(C)c1ccc(NC(=O)CSc2nnc(C3CCCCC3)n2N)cc1	-1.9	-7.2	13.0	31.8	12.0*	99.0
COC(=O)[C@]12C[C@H](CC(=O)N3CCN(C(=O)c4ccco4)CC3)C(=O)N(Cc3cccc4ccccc34)C1=C[C@H](C1CCCC1)O[C@@H]2C	2.8	·	·	·	·	·
CCc1cccc(NC(=O)c2sc3nc4n(c(=O)c3c2C)CCC4)c1	-5.1	-1.1	19.4	-17.5	94.0	94.0
CCOC(=O)N1CCC(N2Cc3cccc(C(=O)NCc4ccccn4)c3C2=O)CC1	-3.3	-0.8	-5.7	2.8	73.0*	99.0
O=C(OCc1ccccc1)c1cccnc1	-3.7	·	·	·	·	·
COCCOC(=O)c1[nH]c2c(c1C)C(=O)CC(c1cc(OC)c(OC)c(OC)c1)C2 (stereo not drawn)	-0.5	-1.1	-4.0	0.4	71.0*	96.0
CN1CCN(C(=O)CCc2nnc3ccc(N4CCC5(CC4)OCCO5)nn23)CC1	0.6	-1.8	-1.6	-3.5	97.0	100.0
SMILES	Rev-erbA mod	PG9 Ab binder	Exocytosis inh	VLA-4 inh	ABCB6 inh MLPCN	ABCB6 blocker 1
Cc1ccc(OCC(=O)Nc2ccncc2)cc1C	1.1	1.2	-1.6	·	74.0*	99.0
Cc1ccc(C)c(NC(=O)C2CCCN2S(=O)(=O)c2cccc3cccnc23)c1 (stereo not drawn)	2.8	·	·	·	·	·
COc1cc(-c2nnc(CSc3nnc(Nc4ccc(C(C)C)cc4)s3)o2)cc(OC)c1OC	-4.2	-2.5	-2.3	38.2	74.0*	99.0
CC(COc1cccc(OC(F)(F)F)c1)CN1CCC(C(O)(c2ccccc2)c2ccccc2)CC1 (stereo not drawn)	-2.3	·	·	·	·	·
CC(NCc1ccco1)C(=O)N1CCCC1 (stereo not drawn)	4.5	·	·	·	·	·
CCOC(=O)C1CCN(C(=O)CCc2nnc3ccc(N4CCN(C)CC4)nn23)CC1	0.5	-0.2	-6.1	-129.2	98.0	101.0
COC(=O)[C@]12C[C@H](CC(=O)NCC3CCCCC3)C(=O)N(CCC3=CCCCC3)C1=C[C@H](C(C)(C)C)O[C@@H]2C	-6.2	0.6	·	·	·	·
